In PubChem BioAssay (NCATS) one finds Potency data, which are given here for 32 compounds.

Inconclusive results are not listed. Where a call stands in place of a potency, no number is given. The source made the active and inactive calls. Calls come from the whole dose curve; as a rule, active = well fitted inhibition curve with a large enough effect; inconclusive = small, poorly fitted or top-dose-only effect; inactive = no such curve, though single readings can be large or run the other way.
Potency is the fitted concentration of half-maximal effect.

The nature of the experiment: qHTS Screen of the MIPE 4.0 Collection Against Ewings Sarcoma (EW8) (AID 1259255). Note: nearly all actives have a fitted effect of over 35% in size. Conditions: EW8 Ewing sarcoma viability, CellTiter-Glo, 48 h; series mostly up to 45.8 µM. The procedure, abridged:
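After a 4 h attachment period in RPMI/5% FBS, cells were pin-dosed with test compounds; DMSO served as negative and 9.2 uM bortezomib (final) as positive control. Luminescent CellTiter-Glo signal at 48 h defined viability.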
A general note: Quantitative high-throughput screening tests each substance at several concentrations.
With `O=C(O)CCCCCC(=O)NN=C1CCCC1`, the Potency result was “inactive”.
To `CC(C)(C)[N+]([O-])=Cc1ccc(S(=O)(=O)O)cc1S(=O)(=O)O` belongs “inactive”.
To `C[C@@]12C[C@@]3(O)O[C@@H](O1)[C@]1(COC(=O)c4ccccc4)[C@@H]3C[C@@]12O[C@@H]1O[C@H](CO)[C@@H](O)[C@H](O)[C@@H]1O` belongs “inactive”; to `Cc1cncc2cccc(S(=O)(=O)N3CCCN(C(=O)CN)C[C@@H]3C)c12`, 2.64 µM (active); to `O=C(O)C=Cc1ccc(Cn2ccnc2)cc1`, “inactive”.
To `O=C(CN1C(=O)C2(CCCC2)NC[C@H]1c1cc(F)cc(F)c1)Nc1ccc2c(c1)C[C@@]1(C2)C(=O)Nc2ncccc21` belongs “inactive”; to `CCN1CCN(C(=O)N[C@H](C(=O)N[C@@H]2C(=O)N3C(C(=O)O)=C(CSc4nnnn4C)CS[C@@H]23)c2ccc(O)cc2)C(=O)C1=O`, “inactive”; to `Cc1ccc(-n2[nH]c(C)c(N=Nc3cccc(-c4cccc(C(=O)O)c4)c3O)c2=O)cc1C`, 18.7 µM (active).
Take `NC(=NCCCCCCN=C(N)N=C(N)Nc1ccc(Cl)cc1)N=C(N)Nc1ccc(Cl)cc1`: the Potency is 9.35 µM (active).
For `C=C(C)[C@@H]1CC[C@]2(C)CC[C@]3(C)[C@H](CC[C@@H]4[C@@]5(C)CC[C@H](O)C(C)(C)[C@H]5CC[C@]43C)[C@@H]12`, the Potency entry is “inactive”.
Consider `O=C1NC(O)CCN1[C@@H]1O[C@H](CO)[C@H](O)[C@H]1O` (some centres not stated), for which the Potency result is “inactive”.
To `NS(=O)(=O)OC[C@@H]1C[C@@H](n2ccc3c(N[C@H]4CCc5ccccc54)ncnc32)C[C@H]1O` belongs 0.132 µM (active).
Take `Cc1cc(-c2nnc3n2CCCCC3)c(C)n1-c1ccccc1`: the Potency result is “inactive”.
For the compound `NC(=O)Nc1sc(-c2ccc(F)cc2)cc1C(N)=O`, the Potency was 3.72 µM (active).
With `C=C1CCC2[C@](C)(CO)C(O)CC[C@]2(C)C1CC=C1C(=O)OCC1O` (some centres not stated), the Potency entry is “inactive”.
To `CC[C@H]1OC(=O)[C@H](C)[C@@H](O[C@H]2C[C@@](C)(OC)[C@@H](O)[C@H](C)O2)[C@H](C)[C@@H](O[C@@H]2O[C@H](C)C[C@H](N(C)C)[C@@H]2O)[C@](C)(OC)C[C@@H](C)C(=O)[C@H](C)[C@@H](O)[C@]1(C)O` belongs “inactive”.
To `Cc1ccc2nc(NCCN)c3ncc(C)n3c2c1` belongs 9.35 µM (active).
`CCc1cc(C(C)=NOCc2ccc(C3CCCCC3)c(C(F)(F)F)c2)ccc1CN1CC(C(=O)O)C1`: the Potency entry was “inactive”.
`COc1cc(C(=O)NC2CCN(C)CC2)ccc1Nc1ncc2c(n1)N(C1CCCC1)CCC(=O)N2C(C)C`: the Potency is 2.09 µM (active).
With `CC(C=CC=C(C)C=CC1=C(C)CCCC1(C)C)=CC=CC=C(C)C=CC=C(C)C=CC1=C(C)CCCC1(C)C` the figure was 14.8 µM (active).
Take `CCOC(=O)N1CCN([N+]([O-])=NOc2ccc([N+](=O)[O-])cc2C#N)CC1`: the Potency was 2.35 µM (active).
With `C[C@H]1[C@@H](OC(=O)CCC(=O)O)O[C@@H]2O[C@@]3(C)CC[C@@H]4[C@H](C)CC[C@@H]1[C@@]24OO3` the figure was 1.66 µM (active); with `C[C@]12CCC(=O)C=C1[C@@H]1CC1[C@H]1[C@H]3[C@@H]4C[C@H]4[C@@]4(CCC(=O)O4)[C@@]3(C)CC[C@H]12` (some centres not stated), “inactive”; with `COc1ccc(CCC(=O)c2c(O)cc(O[C@@H]3O[C@H](CO)[C@@H](O)[C@H](O)[C@@H]3O[C@@H]3O[C@@H](C)[C@H](O)[C@@H](O)[C@@H]3O)cc2O)cc1O`, 10.5 µM (active).
To `C[C@H](NCc1ccc(OCc2cccc(F)c2)cc1)C(N)=O` belongs 8.33 µM (active); to `CC(=O)[C@]1(O)Cc2c(O)c3c(c(O)c2[C@@H](O[C@H]2C[C@H](N)[C@@H](O)[C@H](C)O2)C1)C(=O)c1ccccc1C3=O`, 0.0187 µM (active).
To `CC(C)(O)CC[C@@H](O)[C@](C)(O)[C@H]1CC[C@@]2(O)C3=CC(=O)[C@@H]4C[C@@H](O)[C@@H](O)C[C@]4(C)[C@@H]3CC[C@]12C` belongs “inactive”.
Take `C[C@@H](NCc1cc2ccccc2[nH]1)c1cccc2ccccc12`: the Potency result was “inactive”.
With `CC(C=CC1=C(C)CCCC1(C)C)=CC=CC(C)=CC(=O)Nc1ccc(O)cc1` the figure was 4.29 µM (active); with `CC(C)C[C@H](NC(=O)CNC(=O)c1cc(Cl)ccc1Cl)B1OC(=O)CC(CC(=O)O)(C(=O)O)O1` (some centres not stated), 0.118 µM (active).
As to `Cc1cn([C@@H]2O[C@H](CO)[C@@H](O)[C@H]2F)c(=O)[nH]c1=O`, the Potency entry is “inactive”.
To `c1cncc(CN2CCC(n3ncc4c(N5CCOCC5)nc(-c5ccc6[nH]ccc6c5)nc43)CC2)c1` belongs 6.62 µM (active).
